# Assay outcomes deposited in PubChem BioAssay by National Center for Advancing Translational Sciences (NCATS).
# FEN1 inh = human FEN1 inhibition; P39748; Recombinant FEN1 flap cleavage, fluorescence, 15 min; Potency, µM (titrated, usually from 114 µM), for the others: at the top dose activity change, negative = inhibition, usual class: inhibitors; 390,000 compounds, 0.35% hits; AID 588795; note: nearly all actives have a fitted effect of over 65% in size
# Target sequence (P39748 whole entry, looked up): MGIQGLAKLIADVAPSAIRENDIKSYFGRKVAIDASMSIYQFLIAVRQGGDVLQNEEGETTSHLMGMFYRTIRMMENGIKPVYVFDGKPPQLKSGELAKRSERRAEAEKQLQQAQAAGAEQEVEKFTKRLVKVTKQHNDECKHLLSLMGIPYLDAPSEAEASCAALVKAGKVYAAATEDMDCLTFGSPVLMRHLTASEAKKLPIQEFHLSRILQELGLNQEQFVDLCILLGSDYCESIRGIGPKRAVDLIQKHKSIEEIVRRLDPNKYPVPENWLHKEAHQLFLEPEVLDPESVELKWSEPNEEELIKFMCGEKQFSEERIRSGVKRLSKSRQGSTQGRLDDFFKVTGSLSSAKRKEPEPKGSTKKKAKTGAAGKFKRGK
#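 Enzyme 10 nM, 15 min RT preincubation with compound; start with substrate 50 nM final; reads at 0 and 15 min; qHTS titration, four-parameter Hill fit.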
# WRN inhibitor = blocks human WRN helicase | WRN helicase unwinding, fluorescent forked duplex, kinetic | Potency, µM (top dose mostly 114 µM), without a hit: top-dose activity change, negative = inhibition, most hits filed as inhibitors | 360,000 compounds, 0.46% hits | AID 651768; note: nearly all actives have a fitted effect of over 55% in size
#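 WRN at 20 nM final preincubated with compound 15 min at room temperature; reaction started with 100 nM fluorophore/quencher forked duplex oligonucleotide and 2 mM ATP final. Unwinding followed kinetically by red fluorescence (ex 525, em 598 nm).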
# BLM helicase inh = inhibitors of human Bloom syndrome helicase BLM. P54132. recombinant BLM DNA unwinding, fluorescence dequenching. Potency, µM (doses to about 56.1 µM), without a hit: top-dose activity change, negative = inhibition, most hits filed as inhibitors. 350,000 compounds, 0.2% hits. AID 2528;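 note: plate controls were vehicle for no effect and no enzyme for full effect; nearly all actives have a fitted effect of over 35% in size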
# APEX1 inh = APE1 (human) endonuclease inhibition; 350,000 compounds, 0.35% hits; Potency, µM (top dose mostly 65.8 µM), for inactives: at the top dose activity change, negative = inhibition, hits mostly inhibitors; recombinant APE1, TAMRA/BHQ-2 abasic DNA cleavage fluorescence;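 note: plate controls were vehicle for no effect and reference inhibitor for full effect; nearly all actives have a fitted effect of over 55% in size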
# Target sequence (P27695 whole entry, looked up): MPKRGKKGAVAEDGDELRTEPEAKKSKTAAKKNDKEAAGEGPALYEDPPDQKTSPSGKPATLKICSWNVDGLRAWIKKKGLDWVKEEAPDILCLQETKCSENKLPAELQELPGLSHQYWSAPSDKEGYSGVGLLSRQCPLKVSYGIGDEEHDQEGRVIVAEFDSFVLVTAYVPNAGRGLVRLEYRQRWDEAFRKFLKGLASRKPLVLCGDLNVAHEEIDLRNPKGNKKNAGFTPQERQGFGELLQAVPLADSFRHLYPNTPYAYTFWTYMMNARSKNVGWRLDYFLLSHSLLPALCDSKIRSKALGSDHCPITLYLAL
#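 Substrate: short duplex with […] THF abasic site, 5'-TAMRA and 3'-BHQ-2, 50 nM final. APE1 at 0.75 nM, preincubated 15 min RT with compound. Fluorescence increase from first to third read measured activity.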
# RECQ1 helicase = blocks DNA unwinding by human RECQ1 | P46063 | RECQ1 DNA unwinding, red fluorescence kinetic read | Potency, µM (series often up to 57.3 µM), without a hit: top-dose activity, negative = inhibition, hits mostly inhibitors | 240,000 compounds, 0.54% hits | AID 2549;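 note: plate controls were vehicle for no effect and no enzyme for full effect; nearly all actives have a fitted effect of over 30% in size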
#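 RECQ1T1 50 nM; forked duplex (20 bp + 30-nt ss tails) 200 nM, ATP 2 mM final; pH 8.0, 2 mM MgCl2, 2.5 ug/ml poly(dI-dC); 15 min compound preincubation; discontinuous kinetic read over 2 h at RT.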
# * marks the source's active call; other numbers are inactive results; i = inactive; u = inconclusive; x = not tested or not shown; ! = a repeat was not active; [ ] = dose if it differs, or a comment. The list is not random: actives were taken first. Their share in the collection is about 0.87%. Calls come from the whole dose curve; as a rule, active = well fitted curve in the direction sought with a large enough effect; inconclusive = small, poorly fitted or top-dose-only effect, or another doubt; inactive = no such curve, though single readings can be large; an effect the other way counts as inactive or inconclusive. Unless noted, % is set by controls: 0 for no effect and ±100 for the full control effect; potency is the fitted concentration of half-maximal effect.
SMILES,FEN1 inh,WRN inhibitor,BLM helicase inh,APEX1 inh,RECQ1 helicase
Cc1ccc(-c2nc3c(c(=O)[nH]c(=O)n3Cc3ccccc3)n2Cc2ccccc2)o1,-16%,-10%,-5%,-1%,-16%
O=C(CC1Nc2cccc3cccc(c23)NC1=O)Nc1ccccc1 (centres undefined),2%,-4%,u,5%,-6%
O=C(CN1CCN(c2ccc(O)cc2)CC1)Nc1cc(S(=O)(=O)N2CCCCC2)ccc1Cl,-15%,-7%,-8%,-11%,-9%
Cn1c(=O)c(Nc2ccc(Cl)cc2)c2c3c(cccc31)C(=O)c1ccccc1-2,-10%,-8%[57.1 µM],-16%,51%,28µM*
CCC(=O)OC1(C)C(=O)C=C2C=C(c3ccsc3)OC=C2C1=O (centres undefined),40µM*,u,-11%,u,6%
COCCN1C=C(C(=O)OC)C(c2ccc3c(c2)OCO3)C(C(=O)OC)=C1,-5%,0%,-7%,3%,i
Nc1cc2c3c(cccc3c1)C(=O)N(CCN1CCCC1)C2=O,25µM*,7%[11.6 µM],118%,u,u
COc1ccc(C2=CC3=C(Br)C(=O)C(C)(OC(=O)c4ccco4)C(=O)C3=CO2)cc1 (centres undefined),40µM*,45µM*,2%,16%,-23%
O=C1C=CC(=O)N1Cc1ccccc1,u,-14%,-1%,-4%,x
COc1cc(C(=O)NC2CCN(C)CC2)ccc1Nc1ncc2c(n1)N(CCc1ccccc1)CCC(=O)N2C,50µM*,-8%,x,x,x
Cc1cnc2ccccc2c1/C=C/c1ccc(N(C)C)cc1,-23%,x,x,x,x
Cc1ccc(-c2cc(C(=O)N3CC(C)CC(C)C3)c3ccccc3n2)o1 (centres undefined),-6%,50µM*,-7%,-19%,x
CC(=O)Nc1cc(-c2cccc(C(=O)NCCN(C)C)c2)cn2c(-c3cccc(C(F)(F)F)c3)cnc12,x,79µM*,x,x,x
CC(=O)c1ccc2c(c1)C1C=CCC1C(C(=O)O)N2 (centres undefined),13µM*,14µM*,-8%,u,i
NC1CCN(c2nc3c(cc2F)c(=O)c(C(=O)O)cn3-c2ccc(F)cc2F)C1 (centres undefined),u,-4%,-8%,x,x
CC1CCN(C(=O)Cn2cc(SCC(=O)NCc3ccc(F)cc3)c3ccccc32)CC1,-8%,x,-1%,x,x
Cc1ccccc1-c1nc(N2CCOCC2)c2ccccc2n1,x,x,-13%,8.9µM*,-11%
CCOc1ccc(N2C(=O)c3cccnc3C2Nc2ccc(Cl)cc2)cc1 (centres undefined),6%,-3%,-3%,-3%,-7%
CCn1c(C)c(CS(=O)(=O)c2ccccc2)[nH]c1=O,9%,18µM*,0%,12%,i
CC(c1ccccc1)N(CCC(c1ccccc1)C1CCOC(C)(C)C1)C(=O)c1ccco1 (centres undefined),9%,-5%,-9%,-2%,-8%
Cc1cccc(N2C(=O)C=CC2=O)c1,2%,45µM*,x,x,x
Oc1cccc2c(CC(O)c3c[nH]c4ccccc34)ccnc12 (centres undefined),-8%,x,x,x,x
O=S(=O)(Nc1cc2nc3ccccc3nc2n1Cc1ccccc1)c1ccc(Cl)cc1,-10%,u,5µM*,1%,6%
Cc1ccccc1C(=O)Nc1ccc2c(C#N)c3nc4ccccc4nc3n2c1,u,56µM*,u,u,32µM*
COc1ccc(-c2cccc(NS(=O)(=O)c3ccc(C)s3)c2)nn1,-1%,x,0%,x,x
SMILES,FEN1 inh,WRN inhibitor,BLM helicase inh,APEX1 inh,RECQ1 helicase
CC1OC(OC2C(Oc3c(-c4ccc(O)cc4)oc4cc(O)cc(O)c4c3=O)OC(COC3O[C@@H](C)[C@H](O)[C@@H](O)C3O)C(O)C2O)C(O)C(O)C1O (some centres undefined),-13%,-1%,x,14%,x
O=C(c1cccc(F)c1)N1CCC(N2CCCCCC2)CC1,0%,-8%,0%,2%,-3%
S=c1[nH]nc(-c2ccco2)n1-c1ccccc1Cl,-1%,-35%,-6%,-10%,-6%
NS(=O)(=O)c1ccc(NCCCn2ccnc2)c([N+](=O)[O-])c1,1%,2%,-1%,41%,x
CCOc1[nH]c(/N=C/c2ccc(OC)cc2)c(C#N)c1C#N,79µM*,x,x,x,x
CCOc1ccc(CC(=O)Nc2c(C(=O)Nc3ccc(OC)cc3OC)oc3ccccc23)cc1,-1%,x,-5%,x,x
COC1=C(OC)C(=O)c2ccccc2C1=O,u,x,x,-5%,-11%
COc1cc2nc(N3CCCN(C)CC3)nc(Nc3ccncc3)c2cc1OC,14µM*,x,x,x,x
CCn1c(CSc2nccn2C)nc2cc(C(=O)O)ccc21,-8%,79µM*,-4%,16%,-10%
CC(C)n1c(=O)[nH][nH]c1=S,-4%,56µM*,0%,8%,-6%
CCN(CCN(C)C)C(=O)c1ccc2c(c1NCCO)C(=O)c1ccccc1C2=O,u,-33%,18µM*,8%,2%
C#Cc1ccc([C@H]2C=C(C(=O)O)O[C@@H](OCc3ccc(CO)cc3)C2)cc1,-7%,-23%[57.1 µM],-6%,32µM*,-13%
O=C(c1ccccc1)C(c1ccccc1)[n+]1csc2ccccc21 (centres undefined),-6%,x,x,x,x
CCCCCCCCC#CCC#CCC#CCCCC(=O)O,x,x,5%,u,20µM*!
Cc1ccc(S(=O)(=O)N(C)C)cc1NC(=O)COC(=O)Cc1n[nH]c(=O)c2ccccc12,7%,-28%,-6%,12%,x
COc1c(C)c2c(c(O)c1C/C=C(\C)CCC(=O)OCCN1CCOCC1)C(=O)OC2,x,x,x,-4%,x
Cc1ccc(/C=C/C2=Cc3c(sc(NC(=O)CSc4n[nH]c(N)n4)c3C#N)C(C)(C)C2)o1,x,x,u,-7%,20µM*
COc1ccc(-n2c(-c3ccc(Cl)cc3Cl)n[nH]c2=S)c(OC)c1,-12%,79µM*,1%,6%,x
CCc1cccc(NC(=O)CSc2n[nH]c(-c3ccccc3Cl)n2)c1,-15%,x,-8%,x,x
COc1ccccc1-c1nnc(C2CCN(C(=O)c3cccc(C)c3)CC2)o1,1%,x,4%,x,x
COc1c(O)cc2c(c1O)C1OC(CO)C(O)[C@H](O)[C@H]1OC2=O (some centres undefined),x,x,4%,16%,-11%
Cc1c(C(=O)NC(C)c2ccccc2)sc2ncnc(N(C)C3CCCCC3)c12 (centres undefined),0%,x,-9%,x,x
O=[N+]([O-])c1cc2c(cc1/C=N/n1c(-c3ccccn3)n[nH]c1=S)OCO2,-4%,8%,-11%,u,-4%
CCc1ccc(/C(C)=N/NC(=O)CNC(=O)/C=C/c2ccccc2OC)cc1,-8%,0%,0%,6%,x
Cc1sc2ccccc2[n+]1CC(=O)O,-5%,50µM*,2%,15%,-1%
Cc1nc(CC(=O)N/N=C/c2ccc(OCC(=O)O)cc2)cs1,41%,-13%,1%,-6%,i
COC(=O)CSc1nc(SC)nc2c1sc1nc(-c3ccco3)c3c(c12)CC(C)(C)OC3,-9%,3%,x,x,x
O=C(N/N=C/c1ccc(OC(=O)c2ccccc2)cc1)c1cccnc1,-28%,56µM*,-20%,u,x
